PubChem BioAssay AID1259418 (Broad Institute, 2018)
Out of some 3,400 compounds screened, about 840 (25%) were called active. Another 11% or so got no clear call; they are omitted. Not all results are given here. Entries with a potency or affinity are not part of this list. Values without a mark were called inactive.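 Rule for the calls: active = fitted half-maximal concentration of signal decrease at or below twice the sample's top tested concentration; inconclusive = flat curve between -70 and -30 percent, or poor fit; inactive = flat within 30 percent, signal rise, or potency above limit.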

test: inhibitors of Toxoplasma growth in IFN-γ-primed HeLa – cell-based, ME49Luc, luciferase, 72 h, dose response (AID 1259418); details: T. gondii ME49Luc in IFN-y HeLa, hits give low values, -100% = high-dose IFN-γ control wells; at 19.5 µM unless noted

SMILES | max activity
COc1ccc(-c2nc(Cn3c(=O)c4c(C)cc(C)nc4n(-c4ccccc4)c3=O)c(C)o2)c(OC)c1 | 5.72% [at 2.6 µM]
CCc1ccccc1Nc1ncnc2c1cnn2-c1ccccc1 | 13.8% [at 10 µM]
COc1ccc(Cl)cc1S(=O)(=O)Nc1ccc(-c2nc(-c3ccc(C)c(C)c3)co2)cc1 | 41.1% [at 10 µM]
COc1ccc(C#Cc2ccc3c(c2)[C@H]2[C@H](CCN2S(=O)(=O)c2ccccc2C)[C@H](CO)N3C)cc1 | 22.1% [at 10 µM]
CN1c2ccc(-c3ccc(C#N)cc3)cc2[C@H]2[C@H](CCN2S(=O)(=O)c2ccc(F)cc2)[C@H]1CO | 42.2% [at 10 µM]
CN1c2ccc(Br)cc2[C@H]2[C@H](CCN2S(=O)(=O)c2ccccc2F)[C@H]1CO | 25% [at 9 µM]
COc1ccc2c(c1)NC1(CCN(C(=O)c3ccccc3C)CC1)c1cccn1-2 | 9.16% [at 0.68 µM]
CCc1cccc(NC(=O)COc2nc(C)nc3ccccc23)c1 | 15.1% [at 0.16 µM]
CCc1ccc(S(=O)(=O)N2CCC3(CCC(C(=O)N4CCCC4)O3)CC2)cc1 (stereo not given) | 19.6%
CCOc1ccc(-c2nc3c(s2)CN(S(=O)(=O)c2ccc(CC)cc2)CC3)cc1 | 33%
Cc1ccc(-c2coc(-c3ccc(NC(=O)c4ccc(Br)o4)cc3)n2)c(C)c1 | 29% [at 0.68 µM]
COc1ccc(CCC(=O)N2CCC(C(=O)NCCc3csc(-c4ccccc4)n3)CC2)cc1 | 22% [at 10 µM]
COc1ccc(-c2cnc3n2CCNC32CCN(C(=O)N3CCOCC3)CC2)cc1 | 31.8%
Cc1oc(-c2cccc(Cl)c2)nc1Cn1nnc(-c2nc(-c3ccccc3)no2)c1C | 25.3%
COc1ccc(-c2nc(NCCN3CCC(C)CC3)c3ccccc3n2)cc1 | 14.8%
CC(C)CCNc1nc(-c2ccc(Cl)cc2)nc2ccccc12 | -13.6% [at 0.35 µM]
COc1ccc(-c2nc(NCC3CCN(Cc4ccccc4Cl)CC3)c3ccccc3n2)cc1 | -15.1% [at 10 µM]
CCCCNc1nc(-c2ccc(Cl)cc2)nc2ccccc12 | 12.4% [at 0.68 µM]
COc1ccc2[nH]cc(CCNC(=O)c3cc(-c4ccccn4)nc4ccccc34)c2c1 | -12.8% [at 5 µM]
Cc1ccc(-c2coc(-c3ccc(NS(=O)(=O)c4ccc(Cl)cc4)cc3)n2)cc1C | 40.5% [at 2.6 µM]
